Results reported in PubChem BioAssay AID1159580 (chemical genetic matrix, 2015).
Among all 5,500 compounds or so, about 2,000 (36%) were called active. Another 18% or so got no clear call; they are omitted. No stated cut-off is given here; in the data, active means normalized growth mostly below about 0.91 (no sharp cut-off); inconclusive means no clear call, values can overlap the other calls; inactive means mostly above about 0.92. This is one part of the list.

Assay: chemical genetic growth profiling, strain panel (AID 1159580);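 further: tested at 20 µM; growth read once vehicle control cultures reached saturation at 30 °C; 1 = growth at the plate median or of vehicle wells; lower values mean less growth of the strain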
Conditions: S. cerevisiae deletion strains, growth OD
[1] = locus YHR030C, strain SLT2, hits give low values
[2] = locus YHR079C, strain IRE1, hits give low values
[3] = locus YJL095W, strain BCK1, hits give low values
[4] = locus YJR066W, strain TOR1, hits give low values
[5] = locus YLR113W, strain HOG1, hits give low values
[6] = locus YNL183C, strain NPR1, hits give low values
[7] = locus YOR231W, strain MKK1, hits give low values
[8] = locus YPL256C, strain CLN2, hits give low values

Measured: normalized growth

O=C(OOC(=O)c1ccccc1)c1ccccc1
active: [1] 0.842 | [2] 0.799 | [3] 0.812 | [4] 0.82 | [5] 0.642 | [6] 0.773 | [7] 0.792 | [8] 0.773
inactive: locus YAL021C, strain ccr4, hits give low values 0.969 | locus YAL026C, strain drs2, hits give low values 0.952 | locus YAL030W, strain snc1, hits give low values 0.976 | locus YBL061C, strain skt5, hits give low values 0.962 | locus YBR009C, strain hhf1, hits give low values 0.96 | locus YBR023C, strain chs3, hits give low values 0.977 | locus YBR171W, strain sec66, hits give low values 0.948 | locus YBR231C, strain swc5, hits give low values 0.978 | locus YBR279W, strain paf1, hits give low values 0.991 | locus YCL011C, strain gbp2, hits give low values 0.962 | locus YCL016C, strain dcc1, hits give low values 0.956 | locus YCL061C, strain MRC1, hits give low values 0.96 | locus YCL069W, strain vba3, hits give low values 0.993 | locus YCR088W, strain abp1, hits give low values 0.998 | locus YDL005C, strain med2, hits give low values 0.977 | locus YDL040C, strain nat1, hits give low values 0.992 | locus YDR001C, strain nth1, hits give low values 0.976 | locus YDR069C, strain doa4, hits give low values 0.965 | locus YDR137W, strain rgp1, hits give low values 0.959 | locus YDR159W, strain sac3, hits give low values 0.94 | locus YDR195W, strain ref2 1.01 | locus YDR297W, strain sur2, hits give low values 0.982 | locus YDR334W, strain swr1, hits give low values 0.92 | locus YDR335W, strain msn5, hits give low values 0.986 | locus YDR392W, strain spt3, hits give low values 0.933 | locus YEL003W, strain gim4, hits give low values 0.989 | locus YEL037C, strain rad23, hits give low values 0.977 | locus YEL061C, strain CIN8 (second series), hits give low values 0.985 | locus YER015W, strain faa2, hits give low values 0.959 | locus YER016W, strain bim1, hits give low values 0.993 | locus YER111C, strain swi4, hits give low values 0.972 | locus YER155C, strain BEM2 (second series), hits give low values 0.971 | locus YFR010W, strain ubp6, hits give low values 0.948 | locus YGL167C, strain pmr1, hits give low values 0.965 | locus YGL173C, strain kem1, hits give low values 0.956 | locus YGL227W, strain vid30, hits give low values 0.981 | locus YGL240W, strain doc1, hits give low values 0.989 | locus YGL253W, strain hxk2, hits give low values 0.96 | locus YHR013C, strain ard1, hits give low values 0.959 | locus YHR027C, strain rpn1, hits give low values 0.95 | locus YHR142W, strain chs7, hits give low values 0.95 | locus YJL092W, strain hpr5, hits give low values 0.97 | locus YJL095W, strain BCK1 (second series), hits give low values 0.993 | locus YJL115W, strain asf1, hits give low values 0.95 | locus YJL129C, strain trk1, hits give low values 0.991 | locus YJL154C, strain vps35, hits give low values 0.984 | locus YJL164C, strain tpk1, hits give low values 0.983 | locus YJL166W, strain qcr8, hits give low values 0.964 | locus YJL187C, strain SWE1, hits give low values 0.981 | locus YKL160W, strain elf1, hits give low values 0.969 | locus YKR026C, strain gcn3, hits give low values 0.979 | locus YKR091W, strain srl3, hits give low values 0.976 | locus YLL001W, strain dnm1, hits give low values 0.941 | locus YLL026W, hits give low values 0.974 | locus YLL041C, strain sdh2, hits give low values 0.968 | locus YLR027C, strain aat2, hits give low values 0.961 | locus YLR221C, strain rsa3, hits give low values 0.93 | locus YLR258W, strain gsy2, hits give low values 0.991 | locus YLR262C, strain YPT6 (second series), hits give low values 0.976 | locus YLR320W, strain mms22, hits give low values 0.95 | locus YLR342W, strain FKS1, hits give low values 0.971 | locus YLR357W, strain rsc2, hits give low values 0.975 | locus YLR370C, strain arc18, hits give low values 0.954 | locus YLR384C, strain iki3, hits give low values 0.954 | locus YML120C, strain ndi1, hits give low values 0.944 | locus YMR058W, strain fet3, hits give low values 0.953 | locus YMR125W, strain sto1, hits give low values 0.979 | locus YMR129W, hits give low values 0.998 | locus YMR205C, strain PFK2, hits give low values 0.949 | locus YMR231W, strain pep5, hits give low values 0.984 | locus YNL071W, strain lat1, hits give low values 0.981 | locus YNL209W, strain ssb2, hits give low values 0.981 | locus YNL248C, strain rpa49, hits give low values 0.957 | locus YNL322C, strain KRE1 (second series), hits give low values 0.941 | locus YNR049C, strain mso1, hits give low values 0.959 | locus YOR001W, strain rrp6, hits give low values 0.982 | locus YOR070C, strain gyp1, hits give low values 0.981 | locus YOR080W, strain dia2, hits give low values 0.961 | locus YOR083W, strain WHI5, hits give low values 0.965 | locus YOR106W, strain vam3, hits give low values 0.926 | locus YOR265W, strain rbl2, hits give low values 0.98 | locus YOR270C, strain vph1, hits give low values 0.973 | locus YOR290C, strain snf2, hits give low values 0.917 | locus YPL051W, strain arl3, hits give low values 0.97 | locus YPL078C, strain atp4, hits give low values 0.966 | locus YPL106C, strain sse1, hits give low values 0.977 | locus YPL240C, strain hsp82, hits give low values 0.982

N#CSCC(=O)c1ccccc1
active: locus YAR019C, strain CDC15, hits give low values 0.0948 | locus YBL105C, strain PKC1, hits give low values 0.0869 | locus YBR135W, strain CKS1, hits give low values 0.0998 | locus YBR136W, strain MEC1, hits give low values 0.0968 | locus YBR160W, strain CDC28, hits give low values 0.101 | locus YDL017W, strain CDC7, hits give low values 0.092 | locus YDL028C, strain MPS1, hits give low values 0.108 | locus YDL101C, strain DUN1, hits give low values 0.159 | locus YDL108W, strain KIN28, hits give low values 0.107 | locus YDL214C, strain PRR2, hits give low values 0.125 | locus YDR052C, strain DBF4, hits give low values 0.273 | locus YDR477W, strain SNF1, hits give low values 0.107 | locus YER123W, strain YCK3, hits give low values 0.121 | locus YER133W, strain GLC7, hits give low values 0.12 | locus YFL009W, strain cdc4, hits give low values 0.104 | locus YFL029C, strain CAK1, hits give low values 0.0973 | locus YFR003C, strain YPI1, hits give low values 0.0991 | locus YFR019W, strain FAB1, hits give low values 0.0919 | locus YGR040W, strain KSS1, hits give low values 0.119 | locus YGR052W, strain FMP48, hits give low values 0.127 | locus YGR092W, strain DBF2, hits give low values 0.0982 | [1] 0.111 | [2] 0.107 | locus YHR082C, strain KSP1, hits give low values 0.145 | locus YHR205W, strain SCH9, hits give low values 0.00392 | locus YIL147C, strain SLN1, hits give low values 0.0993 | [3] 0.101 | locus YJL128C, strain PBS2, hits give low values 0.499 | locus YJL157C, strain FAR1, hits give low values 0.0986 | locus YJR016C, strain ILV3, hits give low values 0.0975 | locus YJR066W, strain TOR1 (second series), hits give low values 0.101 | [4] 0.122 | locus YKL048C, strain ELM1, hits give low values 0.154 | locus YKL067W, strain YNK1, hits give low values 0.119 | locus YKL101W, strain HSL1, hits give low values 0.115 | locus YKL193C, strain SDS22, hits give low values 0.105 | locus YKL203C, strain TOR2, hits give low values 0.112 | [5] 0.147 | locus YLR133W, strain CKI1, hits give low values 0.0895 | locus YLR403W, strain SFP1, hits give low values 0.0174 | locus YML070W, strain DAK1, hits give low values 0.126 | locus YMR001C, strain CDC5, hits give low values 0.0981 | locus YMR205C, strain PFK2 (second series), hits give low values 0.095 | locus YMR277W, strain FCP1, hits give low values 0.0965 | locus YNL006W, strain LST8, hits give low values 0.0939 | locus YNL020C, strain ARK1, hits give low values 0.0915 | locus YNL161W, strain CBK1, hits give low values 0.0943 | [6] 0.13 | locus YNL207W, strain RIO2, hits give low values 0.121 | locus YNL222W, strain SSU72, hits give low values 0.0984 | locus YNL307C, strain MCK1 (second series), hits give low values 0.0995 | locus YOL078W, strain AVO1, hits give low values 0.107 | locus YOL136C, strain PFK27, hits give low values 0.14 | locus YOR061W, strain CKA2, hits give low values 0.158 | locus YOR119C, strain RIO1, hits give low values 0.132 | [7] 0.118 | locus YOR329C, strain SCD5, hits give low values 0.0919 | locus YPL031C, strain PHO85, hits give low values 0.107 | locus YPL153C, strain RAD53, hits give low values 0.117 | locus YPL204W, strain HRR25, hits give low values 0.109 | locus YPL209C, strain IPL1, hits give low values 0.0967 | [8] 0.135 | locus YPR025C, strain CCL1, hits give low values 0.0952 | locus YPR106W, strain ISR1, hits give low values 0.469 | locus YPR111W, strain DBF20, hits give low values 0.505 | strain NNK1, hits give low values 0.0857 | strain TSCII, hits give low values 0.0982
